# Among all 2,100 compounds or so, about 210 (10%) were called active. Inconclusive results (about 53%) are left out. Calls come from the whole dose curve; as a rule, active = well fitted inhibition curve with a large enough effect; inconclusive = small, poorly fitted or top-dose-only effect, or effect the other way; inactive = no such curve, though single readings can be large or run the other way. Some of the results follow. Where a call stands in place of a potency, no number is given.
# Experiment: IN Cell qHTS Assay for Inhibitors of the mTORC1 Signaling Pathway in MEF (Tsc2-/-, p53-/-) Cells: Sytravon; note: nearly all actives have a fitted effect of over 60% in size
# Conditions: phospho-rpS6 immunofluorescence, 24 h; series mostly up to 38.3 µM
# Excerpt: NIH Molecular Libraries Probe Production Centers Network [MLPCN] NIH Chemical Genomics Center [NCGC] MLPCN Grant: NS059428-01 Assay Submitter (PI): Blenis, John; Hoffman, Greg; Harvard University NCGC Assay Overview: Thee mammalian target of rapamycin (mTOR) is an intracellular serine/threonine kinase Aberrant regulation of mTOR signaling plays a causative role in a number of human diseases, including cancer, benign tumors such as lymphangioleiomyomatosis (LAM) and Tuberous Sclerosis Complex (TSC), and metabolic diseases such as diabetes and obesity. This project aims to identify inhibitors of ribosomal protein S6 (rpS6) phosphorylation. The phosphorylation of rpS6 is a key event downstream of mTOR activation. The assay uses a phospho-specific antibody of phospho-rpS6 to detect inhibitors of mTOR activation. Mutations in the Tsc1 and Tsc2 genes are the underlying genetic lesions responsible for TSC, causing constitutive activation of the mTORC1 pathway and leading to profound effects on cell metabolism. Aberrant metabolism in cancer has recently received significant attention as a target to develop therapeutic agents in the treatment of cancer1. As Tsc2-/- cells have lost the ability to respond to energy and growth factor deprivation, these cells are unable to properly down regulate cellular biosynthetic processes in response to metabolic stress, and are thus extremely sensitive to glucose deprivation-induced death.2 A central goal of this project is to explore the unique cell survival and metabolic properties of cells with Tsc1 or Tsc2 by screening for compounds that selectively target the Tsc2-/- MEFs by screening both Tsc2-/- and WT MEF cell lines. We hope to better understand these aspects of TSC physiology in order to exploit them for therapeutic benefit.
# NCGC IN Cell Assay Protocol: For quantitative high throughput analysis of mTORC1 signaling, we developed a cell-based assay for immuno-fluorescence based detection of rpS6 phosphorylation on the Acumen Explorer that will be used a platform for the primary small molecule screen. Mouse embryonic fibroblasts (MEFs) are cultured in 1536-well plates using DMEM + 10% FBS. Twenty-four hrs after plating, test compounds (solubilized in DMSO) are delivered and incubated with the cells for 24 hrs at 37 degree Celsius. Following the incubation, media with compound is aspirated and the cells are fixed in 4% paraformaldehyde (PFA) containing PBS + 0.2% TX-100. Next, PFA is aspirated, cells are washed two times with PBS plus 0.2% TX-100 and the cells are blocked for 1 hr at room temperature (blocking buffer: LiCOR Blocking Buffer plus 0.2% TX-100). This is followed by aspiration and staining with Alexa-488 conjugated-phospho-rpS6 Ser235/236 antibody for 2 hours at room temperature (Cell Signaling Technology # 4803, 1:50 dilution in blocking buffer). Cells are washed two times with PBS plus 0.2% TX-100, and stained with 10 uM propidium iodide (PI) for 20-25 minutes for cell number measurement (1:500 dilution of Hoescht staining is also added for IN Cell imaging). Active wells which are selected (based on Acumen results) are imaged on the IN Cell 1000 (GE Healthcare) using the D360/40X and HQ480/40X excitation filters for the Hoechst and Alexa-488 cytoplasmic stains, respectively. The fluorescence emission filters used were HQ460/40M and HQ535/50M for the Hoechst and Alexa-488 cytoplasmic stains, respectively. The normalized phospho-S6 staining is calculated as the ratio of […] for the single concentration rapamycin control (7.5 nM) and DMSO columns. […] Inhibition of the pathway is defined based on the normalized phospho-S6 intensity in rapamycin treated cells. Each treatment is reported as the % positive cells in the well, where thresholds are defined by selecting wells with the highest and lowest signal and differentiating between the % non-active and % active populations. […]
# Potency is the fitted concentration of half-maximal effect.
row,SMILES,Potency
1,CCOc1ccc(NC(=O)c2cccn(Cc3cccc(Cl)c3)c2=O)cc1,inactive
2,CCOc1ccc(NC(=O)c2cc3c(C)nn(-c4ccccc4)c3s2)cc1,14.7 µM (active)
3,O=c1oc2ccccc2cc1-c1cn2cc(Cc3ccc(F)cc3)sc2n1,1.65 µM (active)
4,Cc1cccc(CN2CC=C(c3noc(CCC(=O)Nc4ccc(C)c(F)c4)n3)CC2)c1,inactive
5,CCc1ccc(-n2nc(C)c3c2NC(=O)CSC3c2ccc(OC)cc2OC)cc1 (centres undefined),inactive
6,Nc1c(C(=O)Nc2cccc(Br)c2)sc2nc3c(cc12)N1CCC3CC1,inactive
7,O=C(Nc1ccccc1)N(Cc1ccc2c(c1)OCO2)C1CCN(Cc2ccccc2)CC1,inactive
8,COc1ccc2nc(NC(=O)c3nc(S(=O)(=O)Cc4cccc(C)c4)ncc3Cl)sc2c1,16.5 µM (active)
9,Cc1ccc(-n2c(/C=C/c3ccc(Br)s3)nc3ccccc3c2=O)cc1C,inactive

# Reference: PubChem BioAssay AID504465 (National Center for Advancing Translational Sciences (NCATS), 2011)
